The values below come from PubChem BioAssay AID504773 (Broad Institute, 2011).

SMILES strings stand for the structures. Results with a measured potency or affinity are listed apart. Activity calls are given as the source filed them.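 Rule for the calls: active = polarization signal falls with dose and the fitted half-maximal concentration is at or below ten times the sample's top valid dose; inconclusive = flat curve at 30 to 70% inhibition, or poor fit; inactive = signal rises, flat within 30%, or potency beyond limit.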

The test concerns the target Golgi-associated PDZ and coiled-coil motif-containing protein (Homo sapiens) (UniProt Q9HD26). Description: CAL PDZ peptide-binding inhibitors, dose response, biochemical, fluorescence polarization, Cerulean-tagged CAL PDZ, cherry-picks (AID 504773). On the technique in general: In fluorescence polarisation assays a small probe gives low polarisation when free and higher when bound to something large.

For `O=C(NNC(=O)c1ccc(Cl)c(Cl)c1)c1cccnc1`, the outcome was inactive.

On to `O=C(NC(=S)NCCCN1CCOCC1)c1ccc(Br)cc1`, for which the result was inactive.

As for `Cc1cc(C(=O)CN2CCCC2)c(C)n1-c1ccc(Cl)cc1`, the result was inactive.

`CC1CCC(NC(=O)C2CCN(c3cnccn3)CC2)CC1` (centres undefined): the outcome was inactive.

For `COc1ccc(N2CCN(C(=O)c3cccc4nc(C)oc34)CC2)cc1`, the outcome was inactive.

On to `Cc1cccc(C)c1NC(=S)NC(=O)c1ccc(Br)o1`, for which the result was inactive.

For `CCOC(=O)C1CCN(C(=O)C2CC(=O)N(c3ccc4c(c3)OCCO4)C2)CC1` (centres undefined), the outcome was inactive.

With `COC(=O)N/N=C/c1sc(N2CCCCC2)nc1-c1cccs1`, the molecule was called inactive.

Turning to `COCCN(C(=S)Nc1ccccc1OC)C1CCN(C(C)C)CC1`, the molecule was classed as inactive.

As to `O=C(NCc1ccccc1Cl)C1CC(=O)N(Cc2ccccc2)C1` (centres undefined), the result was inactive.

As for `O=S(=O)(c1cccc2ccccc12)N1CCCCC1`, the molecule was classed as inactive.

With `C=CCOC(=O)C1=C(C)Nc2nc3ccccc3n2C1c1ccncc1` (centres undefined), the molecule was called inactive.

As for `CCCn1nnnc1NCc1cc(Br)ccc1OC`, the molecule was called inactive.

For `CC(=O)c1ccc(S(=O)(=O)N2CCN(c3ccccc3F)CC2)cc1`, the call was inactive.

Turning to `CCN(C(=O)CSc1ncccc1C(=O)O)C1CCCCC1`, the molecule was classed as inactive.

As to `CCc1nc(SCC(=O)c2ccccc2)c2c(=O)n(C)c(=O)n(C)c2n1`, the outcome was inactive.

In the case of `COCCCNC(=O)c1c[nH]c2ccc(S(=O)(=O)N3CCC(C)CC3)cc2c1=O`, the molecule was called inactive.

As to `O=C(O)c1ccc(Oc2cc(Oc3ccc(C(=O)O)cc3)cc([N+](=O)[O-])c2)cc1`, the outcome was inactive.

For `Cc1sc2ncn(CC(=O)NCCCC(=O)N3CCN(Cc4ccc5c(c4)OCO5)CC3)c(=O)c2c1C`, the outcome was inactive.
